What was measured:
Format in all cases: functional
[1] = molecular target: Solute carrier family 2, facilitated glucose transporter member 1 (Homo sapiens) (UniProt P11166); experiment: ST_JUDE_LEISH: Cytotoxicity at 2uM final concentration against transgenic Leishmania Mexicana promastigotes LmGLUT1 that are glucose transport deficient and complemented with the human glucose transporter GLUT1. Activity is measured by DNA content using SYBR green in vitro
[2] = molecular target: Hexose transporter 1 (Plasmodium falciparum) (UniProt O97467); experiment: ST_JUDE_LEISH: Cytotoxicity at 2uM final concentration against transgenic Leishmania Mexicana promastigotes LmPfHT that are glucose transport deficient and complemented with the Plasmodium falciparum hexose transporter. Activity is measured by DNA content using SYBR green in vitro
[3] = molecular target: Glucose transporter (Leishmania mexicana) (UniProt O61059); experiment: ST_JUDE_LEISH: Cytotoxicity at 2uM final concentration against transgenic Leishmania Mexicana promastigotes LmGT2 that are glucose transport deficient and complemented with the L. Mexicana glucose transporter 2. Activity is measured by DNA content using SYBR green in vitro

Solute carrier family 2, facilitated glucose transporter member 1 (Homo sapiens), sequence (P11166 whole entry): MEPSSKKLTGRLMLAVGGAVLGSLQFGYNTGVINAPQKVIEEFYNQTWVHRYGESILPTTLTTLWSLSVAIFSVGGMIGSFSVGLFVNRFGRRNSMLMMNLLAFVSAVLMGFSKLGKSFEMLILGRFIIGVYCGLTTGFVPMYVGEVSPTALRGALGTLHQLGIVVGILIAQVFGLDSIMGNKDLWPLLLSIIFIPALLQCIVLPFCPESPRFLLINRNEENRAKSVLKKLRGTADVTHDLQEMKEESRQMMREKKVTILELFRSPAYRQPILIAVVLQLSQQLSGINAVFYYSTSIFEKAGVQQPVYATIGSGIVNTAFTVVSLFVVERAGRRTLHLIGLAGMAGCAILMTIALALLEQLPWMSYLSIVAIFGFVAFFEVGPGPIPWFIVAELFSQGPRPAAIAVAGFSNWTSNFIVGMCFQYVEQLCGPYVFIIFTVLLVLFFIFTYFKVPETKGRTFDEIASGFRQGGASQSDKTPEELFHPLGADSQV

## CCCC1CCNC(C(O)c2ccnc3ccc(OC)cc23)C1 (stereo unspecified)
[1]
  inhibition: 1.89%
[2]
  inhibition: 1.16%
[3]
  inhibition: 2.16%

## Nc1ncc(-c2ccccc2)cc1-c1cccc2ncccc12
[1]
  inhibition: 7.53%
[2]
  inhibition: 9.12%
[3]
  inhibition: 6.36%

## COc1cc2c(cc1OC)CN(CCc1ccc(NC(=O)c3cc4cc(Cl)ccc4[nH]3)cc1)CC2
[1]
  inhibition: 8.2%
[2]
  inhibition: 0.43%
[3]
  inhibition: 1.46%

## CC(C)CN(c1nc(C(=O)NNC(=O)[C@H](CC2CC2)NC(=O)c2cc3cc(OCCN(C)C)ccc3o2)cs1)C1CC1
[1]
  inhibition: 6.19%
[2]
  inhibition: 6.53%
[3]
  inhibition: 7.9%

## Clc1ccc(OCCC2CCN(CCCCCCN3CCCCC3)CC2)cc1Cl
[1]
  inhibition: 10.8%
[2]
  inhibition: 4.99%
[3]
  inhibition: 17%

## CCCCCCN(CCCCCC)CCCCNc1c2ccc(Cl)cc2nc2ccc(OC)cc12
[1]
  inhibition: -3.87%
[2]
  inhibition: 0.39%
[3]
  inhibition: 0.56%

## CCn1c(-c2nonc2N)nc2c(-c3cccc(Cl)c3)ncc(OCCCNCc3cnc(C)nc3N)c21
[1]
  inhibition: 0.16%
[2]
  inhibition: -3.01%
[3]
  inhibition: 2.98%

## O=C(NCc1cccc(F)c1)Nc1ccc(-c2cccc(-c3nc4cc(F)ccc4[nH]3)c2)cc1
[1]
  inhibition: 1.98%
[2]
  inhibition: 1.08%
[3]
  inhibition: 6.08%

## COc1cc(-c2nnc(SCC(=O)Nc3cc(C)on3)n2C)cc(OC)c1O
[1]
  inhibition: 7.83%
[2]
  inhibition: 7.61%
[3]
  inhibition: 7.59%

## Oc1cc(-c2nc(-c3ccccc3)[nH]c2-c2ccncc2)ccc1Cl
[1]
  inhibition: 4.1%
[2]
  inhibition: 1.67%
[3]
  inhibition: 1.44%

## O=C(Cc1c[nH]cn1)Nc1ccc(-c2ccc(-c3nc4cc(C(F)(F)F)ccc4[nH]3)s2)cc1
[1]
  inhibition: -0.37%
[2]
  inhibition: -0.36%
[3]
  inhibition: -0.01%

## O=C(NC1CCN(c2ccnc3ccccc23)C1)c1ccc(OC(F)(F)F)cc1 (stereo unspecified)
[1]
  inhibition: 1.75%
[2]
  inhibition: 1.97%
[3]
  inhibition: 2.7%

From ChEMBL document CHEMBL3433997, “St. Jude Leishmania screening dataset” (2016)
